From PubChem BioAssay (EPA / NIEHS)
Calls of active or inactive are those of the source. The calls were made as follows: active = hit-call score of the fitted dose curve at least 0.9, where 1 is the maximum; inactive = score below 0.9.

Assays:
[1] = read-out: Transforming growth factor beta 1 (TGFb1), TGFB1 (gene 7040); assay: BSK_KF3CT_TGFb1: BioMAP Diversity Plus: KF3CT Assay for Transforming growth factor beta 1 (TGFb1) Biomarker Activity (AID 2283072); settings: primary human keratinocytes with fibroblasts; actives raise or lower the signal
Outline: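 Read-out: ELISA for TGF-b1 in keratinocyte/foreskin fibroblast human skin co-culture, 24 h after dosing; bidirectional curve fit vs DMSO baseline; gain or loss of signal scored.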

[2] = read-out: C-C motif chemokine 2 (Homo sapiens) (UniProt P13500); assay: BSK_KF3CT_MCP1: BioMAP Diversity Plus: KF3CT Assay for Monocyte Chemoattractant Protein 1 (MCP1/CCL2) Biomarker Activity (AID 2283073); settings: primary human keratinocytes with fibroblasts; actives raise or lower the signal
Outline: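 ELISA readout of MCP-1 after 24 h chemical dosing of a human skin primary co-culture of keratinocytes and foreskin fibroblasts. Activity was fitted in both directions against DMSO.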

[3] = read-out: Matrix Metallopeptidase 9 (MMP9), MMP9 (gene 4318); assay: BSK_KF3CT_MMP9: BioMAP Diversity Plus: KF3CT Assay for Matrix Metallopeptidase 9 (MMP9) Biomarker Activity (AID 2283074); settings: primary human keratinocytes with fibroblasts; actives raise or lower the signal
Outline: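 MMP-9 quantified by ELISA after 24 h chemical treatment of primary human skin keratinocyte/fibroblast co-cultures; gain or loss fitted against DMSO, with parallel SRB staining (0.1% SRB, 560 nm) for overt cytotoxicity.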

[4] = read-out: urokinase plasminogen activator (uPA), PLAU (gene 5328); assay: BSK_KF3CT_uPA: BioMAP Diversity Plus: KF3CT Assay for urokinase plasminogen activator (uPA) Biomarker Activity (AID 2283075); settings: primary human keratinocytes with fibroblasts; actives raise or lower the signal
Outline: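 ELISA read-out of uPA 24 h after dosing human skin keratinocytes co-cultured with foreskin fibroblasts. Signal change fitted both ways relative to DMSO; sulforhodamine B on parallel cultures marks overt cytotoxicity.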

CD40, CD40 (gene 958) [5] = assay: BSK_LPS_CD40: BioMAP Diversity Plus: LPS Assay for CD40 Biomarker Activity (AID 2283076); settings: primary human HUVEC with PBMC; actives raise or lower the signal
Outline: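 Cells were dosed, incubated 24 h, then assayed for CD40 by ELISA. Gain or loss of signal was analysed relative to DMSO controls. The culture paired human umbilical vein endothelium with peripheral blood mononuclear cells.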

[6] = read-out: E-selectin (Homo sapiens) (UniProt P16581); assay: BSK_LPS_Eselectin: BioMAP Diversity Plus: LPS Assay for Eselectin Biomarker Activity (AID 2283077); settings: primary human HUVEC with PBMC; actives raise or lower the signal
Outline: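 Primary human vascular co-culture (endothelium plus PBMC) was dosed with chemical, then E-selectin quantified by ELISA at 24 h. Endpoint values derive from bidirectional curve fitting relative to DMSO.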

[7] = read-out: Interleukin-8 (IL8), CXCL8 (gene 3576); assay: BSK_LPS_IL8: BioMAP Diversity Plus: LPS Assay for Interleukin-8 (IL8) Biomarker Activity (AID 2283078); settings: primary human HUVEC with PBMC; actives raise or lower the signal
Outline: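 Readout is IL-8 by ELISA, taken 24 h after compounds were added to LPS-stimulated endothelial/PBMC co-cultures. Both increases and decreases relative to DMSO control were scored through bidirectional fitting.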

[8] = BSK_LPS_SRB: Viability Assessment in the BioMAP Diversity Plus: LPS Assay (AID 2283079); settings: primary human HUVEC with PBMC;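 also: total protein by sulforhodamine B absorbance as a cytotoxicity measure; measured one day after compound addition; fitted in both directions against DMSO so loss or gain of signal counts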
Outline: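 Readout is SRB absorbance at 560 nm (0.1% stain, TCA-fixed parallel cultures) as a total-protein cytotoxicity measure. Cells: primary human umbilical vein endothelium plus peripheral blood mononuclear cells, 24 h after chemical exposure; DMSO served as baseline.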

[9] = read-out: Interleukin-1 alpha (IL1a), IL1A (gene 3552); assay: BSK_LPS_IL1a: BioMAP Diversity Plus: LPS Assay for Interleukin-1 alpha (IL1a) Biomarker Activity (AID 2283080); settings: primary human HUVEC with PBMC; actives raise or lower the signal
Outline: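 ELISA read-out of IL-1 alpha from a human primary vascular co-culture (endothelium plus PBMC) under LPS, sampled 24 hours post-dosing. Activity was fitted in both directions relative to DMSO controls.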

[10] = read-out: Macrophage colony-stimulating factor (MCSF), CSF1 (gene 1435); assay: BSK_LPS_MCSF: BioMAP Diversity Plus: LPS Assay for Macrophage colony-stimulating factor (MCSF) Biomarker Activity (AID 2283083); settings: primary human HUVEC with PBMC; actives raise or lower the signal
Outline: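 ELISA readout of M-CSF after 24 h compound exposure in a human endothelial/PBMC co-culture. Activity, in either direction, is fitted relative to DMSO vehicle.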

[11] = read-out: Tissue Factor, F3 (gene 2152); assay: BSK_LPS_TissueFactor: BioMAP Diversity Plus: LPS Assay for Tissue Factor Biomarker Activity (AID 2283084); settings: primary human HUVEC with PBMC; actives raise or lower the signal
Outline: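 ELISA signal for cell-surface Tissue Factor (CD142) was read 24 h after compound dosing of an LPS-stimulated human endothelial–PBMC primary co-culture. Gain or loss of signal was scored relative to DMSO.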

[12] = read-out: Tumor necrosis factor (Homo sapiens) (UniProt P01375); assay: BSK_LPS_TNFa: BioMAP Diversity Plus: LPS Assay for Tumour Necrosis Factor alpha (TNFa) Biomarker Activity (AID 2283085); settings: primary human HUVEC with PBMC; actives raise or lower the signal
Outline: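 HUVEC/PBMC co-culture, LPS-stimulated; 24 h post-dose; TNFa by ELISA; gain or loss of signal fitted bidirectionally vs DMSO baseline.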

[13] = read-out: Vascular cell adhesion molecule 1 (VCAM1), VCAM1 (gene 7412); assay: BSK_LPS_VCAM1: BioMAP Diversity Plus: LPS Assay for Vascular cell adhesion molecule 1 (VCAM1) Biomarker Activity (AID 2283086); settings: primary human HUVEC with PBMC; actives raise or lower the signal
Outline: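 ELISA read-out of VCAM-1 at 24 h post-dosing in an LPS-driven HUVEC/PBMC primary human co-culture; gain or loss of signal fitted bidirectionally against DMSO baseline. Cytotoxicity tracked in parallel cultures by SRB total-protein staining.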

CD38, CD38 (gene 952) = assay: BSK_SAg_CD38: BioMAP Diversity Plus: SAg Assay for CD38 Biomarker Activity (AID 2283087); settings: primary human HUVEC with PBMC; actives raise or lower the signal
Outline: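 Measures CD38 on a human endothelial/PBMC co-culture driven by SEB and TSST-1, 24 h after compound exposure, using ELISA with fluorescence detection; DMSO defines baseline for bidirectional curve fitting.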

CD40, CD40 (gene 958) [14] = assay: BSK_SAg_CD40: BioMAP Diversity Plus: SAg Assay for CD40 Biomarker Activity (AID 2283088); settings: primary human HUVEC with PBMC; actives raise or lower the signal
Outline: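 Compounds were dosed onto a human primary endothelial–PBMC co-culture, and after 24 h CD40 was quantified by ELISA using a fluorescence signal. Activity in either direction was fitted relative to DMSO.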

[15] = read-out: Monocyte Chemoattractant Protein-1 (MCP1), CCL2 (gene 6347); assay: BSK_SAg_MCP1: BioMAP Diversity Plus: SAg Assay for Monocyte Chemoattractant Protein-1 (MCP1) Biomarker Activity (AID 2283090); settings: primary human HUVEC with PBMC; actives raise or lower the signal
Outline: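 Values derive from bidirectional fitting of ELISA-measured MCP1 against DMSO controls. Readings were taken 24 h after dosing human vascular endothelial cells co-cultured with peripheral blood mononuclear cells under superantigen stimulation.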

[16] = read-out: E-selectin (Homo sapiens) (UniProt P16581); assay: BSK_SAg_Eselectin: BioMAP Diversity Plus: SAg Assay for Eselectin Biomarker Activity (AID 2283091); settings: primary human HUVEC with PBMC; actives raise or lower the signal
Outline: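 Co-culture: HUVEC + PBMC. Dose compound; 24 h. ELISA for E-selectin. Bidirectional fit vs DMSO.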

[17] = read-out: Monocyte Chemoattractant Protein-1 (MCP1), CCL2 (gene 6347); assay: BSK_LPS_MCP1: BioMAP Diversity Plus: LPS Assay for Monocyte Chemoattractant Protein-1 (MCP1) Biomarker Activity (AID 2283081); settings: primary human HUVEC with PBMC; actives raise or lower the signal
Outline: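 Human endothelial–PBMC co-cultures were dosed with chemical, then LPS-driven MCP-1 levels were quantified by ELISA at 24 h. Activity in either direction was fitted versus DMSO negative control.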

[18] = BSK_LPS_PGE2: BioMAP Diversity Plus: LPS Assay for Prostaglandin E2 (PGE2) Biomarker Activity (AID 2283082); settings: primary human HUVEC with PBMC; actives raise or lower the signal
Outline: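 ELISA read-out of PGE2 from human umbilical vein endothelial cells co-cultured with peripheral blood mononuclear cells under LPS, 24 h post-dose. Gain or loss of signal scored relative to DMSO baseline.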

CD69, CD69 (gene 969) = assay: BSK_SAg_CD69: BioMAP Diversity Plus: SAg Assay for CD69 Biomarker Activity (AID 2283089); settings: primary human HUVEC with PBMC; actives raise or lower the signal
Outline: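 Primary human vascular co-culture (umbilical vein endothelium with peripheral blood mononuclear cells) exposed to test chemical for 24 h. CD69 levels quantified by fluorescence ELISA; DMSO served as negative control for bidirectional fitting.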

Measured: AC50

E-selectin (Homo sapiens), sequence (P16581 whole entry, looked up): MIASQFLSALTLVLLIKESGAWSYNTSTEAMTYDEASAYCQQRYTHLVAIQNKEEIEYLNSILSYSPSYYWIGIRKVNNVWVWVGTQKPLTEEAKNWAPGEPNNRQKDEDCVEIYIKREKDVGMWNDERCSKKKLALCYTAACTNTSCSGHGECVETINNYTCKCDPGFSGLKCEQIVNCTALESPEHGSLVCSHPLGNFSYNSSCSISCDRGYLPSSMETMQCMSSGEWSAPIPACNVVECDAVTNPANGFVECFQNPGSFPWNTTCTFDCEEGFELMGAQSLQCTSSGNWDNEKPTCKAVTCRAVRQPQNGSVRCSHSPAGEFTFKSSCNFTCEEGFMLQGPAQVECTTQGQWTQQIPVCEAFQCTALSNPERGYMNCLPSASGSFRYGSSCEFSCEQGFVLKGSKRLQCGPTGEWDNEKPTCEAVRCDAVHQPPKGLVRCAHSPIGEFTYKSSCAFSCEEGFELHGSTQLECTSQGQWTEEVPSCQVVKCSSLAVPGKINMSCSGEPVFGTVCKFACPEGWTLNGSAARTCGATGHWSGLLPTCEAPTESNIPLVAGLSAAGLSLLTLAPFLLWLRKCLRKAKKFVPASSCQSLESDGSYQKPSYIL
Tumor necrosis factor (Homo sapiens), sequence (P01375 whole entry, looked up): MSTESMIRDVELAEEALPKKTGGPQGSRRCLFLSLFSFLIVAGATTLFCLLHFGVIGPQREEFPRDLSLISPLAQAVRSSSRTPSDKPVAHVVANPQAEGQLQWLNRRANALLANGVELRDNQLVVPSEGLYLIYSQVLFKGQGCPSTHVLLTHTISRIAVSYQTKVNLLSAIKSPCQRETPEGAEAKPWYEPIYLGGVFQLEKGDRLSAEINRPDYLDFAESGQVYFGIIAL

CN1CCCC1=O
not listed: [17] | [18] | CD69, CD69 (gene 969)
inactive: all other assays above

O=C(N[C@@H](Cc1ccccc1)[C@@H](O)C(=O)N1C[C@@H](O)[C@@H](O)C1)c1cc2cc(Cl)ccc2[nH]1
not listed: [17] | [18] | CD69, CD69 (gene 969)
inactive: all other assays above

Cc1ccc(C)c(O)c1C
not listed: [3] | [18] | CD69, CD69 (gene 969)
inactive: all other assays above

NC(=O)Cn1c(=O)cc(CCN2CCN(c3nccc4sccc34)CC2)c2ccc(F)cc21
not listed: [3] | CD40, CD40 (gene 958) [14] | [17]
inactive: all other assays above

CC(=O)OCCOCCOCCOC(C)=O
not listed: [3] | CD40, CD40 (gene 958) [14] | [17] | CD69, CD69 (gene 969)
inactive: all other assays above

Cc1nc(-c2ccc3c(c2)CCN(CCC2CCC(NC(=O)/C=C/c4ccc(F)cc4)CC2)CC3)no1 (stereo not drawn)
active: CD40, CD40 (gene 958) [5] 3.86 µM | [7] 6.69 µM | [10] 9.3 µM | [13] 9.3 µM | CD38, CD38 (gene 952) 9.3 µM
not listed: [3] | CD40, CD40 (gene 958) [14] | [18]
inactive: all other assays above

O=C(O)CCCCC(=O)O
not listed: [3] | CD40, CD40 (gene 958) [14] | [17] | [18]
inactive: all other assays above

OC[C@@H](O)[C@@H](O)[C@H](O)[C@H](O)CO
not listed: [3] | CD40, CD40 (gene 958) [14] | [17] | [18]
inactive: all other assays above
